# L3MBTL1 block = qHTS Assay for the Inhibitors of L3MBTL1 | Lethal(3)malignant brain tumor-like protein 1 (Homo sapiens), Q9Y468 | Potency, µM (doses to about 57.1 µM), usual class: inhibitors | AlphaScreen L3MBTL1–H3K9me1 peptide binding | actives 0.66% (n = 230,000); further: nearly all actives have a fitted effect of over 60% in size
#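 AlphaScreen proximity signal between nickel-chelate acceptor and streptavidin donor beads (final 10 ug/mL) reports binding of 50 nM L3MBTL1 to 75 nM biotin-H3 K9me1 peptide; complex incubated with compounds 30 min at room temperature; cefsulodin titration as control.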
# POLK inh = qHTS for Inhibitors of Polymerase Kappa; DNA polymerase kappa (Homo sapiens), Q9UBT6; purified Pol kappa, fluorescent DNA synthesis assay, 10 min; Potency, µM (highest dose often 107 µM), actives largely listed as inhibitors; actives 0.53% (n = 400,000)
# Target sequence (Q9UBT6 whole entry, looked up): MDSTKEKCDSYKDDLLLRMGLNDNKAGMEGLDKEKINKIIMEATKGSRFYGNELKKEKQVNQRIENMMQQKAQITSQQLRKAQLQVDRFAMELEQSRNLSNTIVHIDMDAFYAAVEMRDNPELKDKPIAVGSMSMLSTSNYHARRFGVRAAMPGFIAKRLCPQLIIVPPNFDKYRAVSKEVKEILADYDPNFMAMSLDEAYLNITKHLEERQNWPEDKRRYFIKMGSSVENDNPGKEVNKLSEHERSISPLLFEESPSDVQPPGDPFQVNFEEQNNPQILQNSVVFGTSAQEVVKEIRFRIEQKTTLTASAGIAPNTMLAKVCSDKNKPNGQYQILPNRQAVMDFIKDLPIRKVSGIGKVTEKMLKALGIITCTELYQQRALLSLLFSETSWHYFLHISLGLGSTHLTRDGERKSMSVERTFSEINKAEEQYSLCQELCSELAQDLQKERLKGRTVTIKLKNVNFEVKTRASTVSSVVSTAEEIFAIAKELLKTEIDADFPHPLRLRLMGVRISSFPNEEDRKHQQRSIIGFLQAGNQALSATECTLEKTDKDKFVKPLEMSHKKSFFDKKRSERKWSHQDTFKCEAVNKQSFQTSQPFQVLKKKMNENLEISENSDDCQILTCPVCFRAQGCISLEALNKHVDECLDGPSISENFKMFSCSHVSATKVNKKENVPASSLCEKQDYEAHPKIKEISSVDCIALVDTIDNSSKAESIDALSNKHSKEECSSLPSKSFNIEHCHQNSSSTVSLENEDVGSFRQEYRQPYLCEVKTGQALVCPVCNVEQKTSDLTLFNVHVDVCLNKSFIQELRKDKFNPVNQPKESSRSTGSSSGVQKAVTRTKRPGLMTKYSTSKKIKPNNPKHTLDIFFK
#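 First, compounds were pin-transferred onto 10 nM Pol kappa. After 15 min at room temperature, substrate was added to 50 nM final. Fluorescence was then measured kinetically at 0 and 10 min.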
# Pol beta inh = qHTS Assay for Inhibitors of DNA Polymerase Beta | actives 1.3% (n = 340,000) | Pol beta primer extension/strand displacement, fluorescence kinetic | P06746 | Potency, µM (titrated, usually from 114 µM), actives largely listed as inhibitors
#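 Preincubation: enzyme (10 nM) with compound, 15 min, RT. Reaction: substrate added to 50 nM final. Reads: 0 and 10 min. Analysis: normalized, Hill fit.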
# POLI inh = qHTS for Inhibitors of Polymerase Iota; actives 1% (n = 390,000); Pol iota fluorescent replication assay, 10 min; DNA polymerase iota (Homo sapiens), Q9UNA4; Potency, µM (titrated, usually from 115 µM), usual class: inhibitors; AID 588590, 2011
#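 Pol iota at 10 nM preincubated 15 min with compounds at room temperature; reaction started with fluorescent substrate, 50 nM final. Fluorescence read kinetically at 0 and 10 min; buffer-only wells as negative control.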
# APEX1 inh = qHTS Assay for Inhibitors of the Human Apurinic/apyrimidinic Endonuclease 1 (APE1); DNA repair nuclease/redox regulator APEX1 (Homo sapiens), P27695; recombinant APE1, TAMRA/BHQ-2 abasic DNA cleavage fluorescence; Potency, µM (top dose mostly 65.8 µM), actives largely listed as inhibitors; actives 0.35% (n = 350,000); AID 2517, 2012; further: nearly all actives have a fitted effect of over 55% in size
#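 Measures dequenching upon AP-site incision of a 5'-TAMRA/3'-BHQ-2 THF-containing duplex, 50 nM; human APE1 0.75 nM after 15 min room-temperature exposure to compound; kinetic three-point read at one-minute spacing.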
# POLH inh = qHTS for Inhibitors of Polymerase Eta | recombinant Pol eta, fluorescent DNA replication assay | Potency, µM (doses to about 114 µM), hits mostly inhibitors | actives 1.2% (n = 390,000) | AID 588591, 2011
#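 Fluorescent replication assay: 50 nM final substrate added after a 15 min room-temperature compound preincubation with 10 nM enzyme. Signal taken at 0 min and again at 10 min.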
# Numbers stand for hits; - = inactive; ? = inconclusive; . = not tested or not shown; [ ] = dose if it differs, or a comment. Rows were chosen to be rich in hits. Some 2.5% of all compounds tested hit in one or more screens of this group. The call rests on the fitted dose curve; in most records, active means well fitted curve in the direction sought with a large enough effect; inconclusive means small, poorly fitted or top-dose-only effect, or another doubt; inactive means no such curve, though single readings can be large; an effect the other way counts as inactive or inconclusive.
SMILES,L3MBTL1 block,POLK inh,Pol beta inh,POLI inh,APEX1 inh,POLH inh
Cc1ccc(Cn2c(=N)c(C(=O)NCc3ccco3)cc3c(=O)n4ccccc4nc32)cc1,-,?,7.9µM,4µM,-,8.9µM
Cc1ccc(NC(=O)CCc2nc3cccnc3n2-c2ccccc2)cc1,.,-,-,-,.,-
Cc1ccc(NC(=O)c2c(NC(=O)c3ccccc3Cl)sc3c2CCC3)cc1,.,-,-,-,.,-
CN1c2ccccc2C(C)(C)C12C=Nc1c(cc(N3CCOCC3)c3ccccc13)O2 (configuration not stated),-,-,-,3.55µM,-,-
COc1cc(NC(=O)C(c2ccccc2)c2ccccc2)c(C(=O)O)cc1OC,-,-,-,-,-,-
Nc1c(C(=O)Nc2nc3ccccc3s2)sc2nc(-c3cccs3)ccc12,-,?,-,32µM,-,89µM
CC(C)CNC(=O)c1cccc(NC(=O)c2ccc(NC(=O)c3ccco3)cc2)c1,.,-,25.1µM,?,-,-
Cc1cc(-c2ccco2)c(C#N)c2nc3ccccc3n12,-,?,8.9µM,?,-,10µM
O=C(Nc1ccccc1)Nc1ccc(NC(=O)c2ccccc2O)cc1,.,-,32µM,-,-,-
Cc1ncc(CN2CCCC(C(=O)Nc3ccc(-c4ccco4)cc3)C2)cn1 (configuration not stated),.,?,-,31.6µM,-,?
O=C(CSc1nnc(NC(=O)c2ccccc2Cl)s1)Nc1ccc2c(c1)oc1ccccc12,-,.,31.6µM,.,?,.
Cn1c(NCCCO)nc2c1c(=O)n(Cc1ccccc1F)c(=O)n2C,-,-,-,-,-,-
CO/N=C(/C(=O)N[C@@H]1C(=O)N2C(C(=O)O)=C(CSc3nc(C)c(CC(=O)O)s3)CS[C@H]12)c1csc(N)n1,.,-[19.4 µM],.,.,.,.
COc1cc(OC)c(OC)cc1/C=C/c1ccc2ccccc2n1,.,-,.,-,.,.
CCn1nc(CC(=O)Nc2ccc(-n3cnnn3)c(OC)c2)c2ccccc2c1=O,-,-,32µM,-,-,?
O=C(Cc1ccccc1)NO,.,-,.,-,-,.
c1cn(-c2cc(-c3ccc4c(c3)OCO4)ncn2)cn1,.,25µM,.,.,8.9µM,.
CCOc1ccc(S(=O)(=O)NCc2ccco2)c2ccccc12,-,-,?,-,-,-
CC(=O)Nc1ccc(S(=O)(=O)N/N=C/c2ccc(C)o2)cc1,.,-,?,25µM,-,?
COc1cccc2sc(Nc3nc(-c4cc5ccccc5oc4=O)cs3)nc12,-,?,35.5µM,?,-,?
Cc1ccc(/C=C2/NC(=O)N(Cc3ccccc3)C2=O)o1,-,-,-,-,?,-
Cc1ccc(C(=O)Nc2sc3c(c2C(=O)NCc2ccco2)CCCC3)cc1,.,-,-,-,-,-
COC(=O)[C@@H]1[C@H]2C[C@H]3c4[nH]c5ccccc5c4CCN3C[C@H]2CC[C@@H]1O,.,-[19.4 µM],.,.,-,.
O=S(=O)(c1ccc2ccccc2c1)n1nc(-c2ccco2)nc1NCc1cccc(Cl)c1,.,-,-,-,.,-
CC1=Nc2ccccc2/C1=C/c1c(N)n2c(S(=O)(=O)CC(C)C)nsc2nc1=O,.,-,?,-,-,40µM
SMILES,L3MBTL1 block,POLK inh,Pol beta inh,POLI inh,APEX1 inh,POLH inh
Cc1ccc(C2CC(=O)Oc3cc(O)ccc32)cc1 (configuration not stated),-,-,-,-,-,-
O=C(NCc1ccco1)c1ccc(Cn2c(=S)[nH]c3ccccc3c2=O)cc1,.,-,20µM,-,-,?
C=CCc1ccccc1OCCSc1nc2ccc([N+](=O)[O-])cc2s1,-,-,-,-,-,-
CCn1cc2nc(SCC(=O)Nc3ccccc3C(F)(F)F)n(Cc3ccc(C)cc3)c(=O)c2n1,.,?,10µM,44.7µM,.,-
C[C@@H]1[C@H](c2ccccc2)OCCS(=O)(=O)N1Cc1ccccc1Br,.,-,.,-,.,.
CCC1(C)Cc2nc(Cl)c(C#N)cc2CO1 (configuration not stated),.,-,-,-,-,-
